Screening results deposited in PubChem by National Center for Advancing Translational Sciences (NCATS).
Many of the other results were omitted from the sample, so hits are more common in it than they were.
LASV entry inh – Lassa virus entry inhibition | 300,000 compounds, 1.2% hits | Potency, µM (titrated, usually from 37.9 µM), for inactives: at the highest dose activity change, negative = inhibition, most hits filed as inhibitors | Lassa virus pseudotype entry inhibition, cell reporter; calls by dose curve; tested in HEK293 cells; further: potency means the concentration at half of the fitted maximal effect; on the % scale 0 is the no-effect control and ±100 the full control effect; nearly all actives have a fitted effect of over 50% in size
AMA1 RON2 block – AMA1-RON2 (P. falciparum) interaction inhibition | AlphaScreen AMA1-biotinylated RON2 peptide binding | 360,000 compounds, 0.2% hits | Potency, µM (top dose mostly 58.2 µM), for the others: top-dose activity change, negative = inhibition, usual class: inhibitors; active means well fitted inhibition curve with a large enough effect; inconclusive means small, poorly fitted or top-dose-only effect; inactive means no such curve, though single readings can be large or run the other way;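 further: potency means the concentration at half of the fitted maximal effect; 0% = vehicle wells and -100% = peptide control; nearly all actives have a fitted effect of over 45% in size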
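AMA1 (3D7) with his tag at 25 nM final met compounds first, then biotinylated RON2 peptide at 25 nM; detection used donor plus acceptor beads, 10 µg/mL apiece, read by AlphaScreen after 30 min at room temperature.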
Marburg entry inh – blocks Marburg virus binding to or entry into cells; 300,000 compounds, 1.8% hits; Marburg virus pseudotyped entry inhibition, cell reporter; AID 540276; Potency, µM (doses to about 37.8 µM), without a hit: top-dose activity change, negative = inhibition, hits mostly inhibitors; calls by dose curve; tested in HEK293 cells; further: potency means the concentration at half of the fitted maximal effect; on the % scale 0 is the no-effect control and ±100 the full control effect
Shiga inhibitor – blocks Shiga toxin action in Vero cells | Vero cells, Shiga toxin protein synthesis inhibition reporter | inhibition, % at 38.7 µM | 290,000 compounds, 9.2% hits; in the data active means inhibition mostly above about 28%, no sharp cut-off; inactive means mostly below about 43%; further: 0% is about no effect
Cycloheximide cs – counter-screen for Shiga toxin inhibitors: cycloheximide protein synthesis inhibition. cell reporter, cycloheximide protein synthesis inhibition counterscreen. 300,000 compounds, 12% hits. max response, %; in the data active means max response mostly above about 13%, no sharp cut-off; inactive means mostly below about 14%; further: read at 38.3 µM for the half of the compounds with a filed dose; 0% is about no effect
* marks the source's active call; other numbers are inactive results; [ ] = remark or other dose.

How did O=C(O)c1ccc(CSc2nnnn2-c2ccc(F)cc2)cc1 do in these assays?
LASV entry inh: 17.1%[46.1 µM]; AMA1 RON2 block: -4.3%; Marburg entry inh: inconclusive; Shiga inhibitor: -7.4; Cycloheximide cs: -0.6

Results for COc1cc(C=O)c(Br)cc1OCc1ccc(C)cc1 ?
LASV entry inh: 6.1%; AMA1 RON2 block: 35.1%; Marburg entry inh: inconclusive; Shiga inhibitor: 87.4*; Cycloheximide cs: 46.6*

How did COc1ccc(NC(=O)C(NS(=O)(=O)c2ccc3c(c2)CCCC(=O)N3)C(C)C)c(OC)c1 (stereo not given) do in these assays?
LASV entry inh: 8.7%[46.1 µM]

How did Cc1ccc(Nc2nc(NCc3ccco3)c3ccccc3n2)cc1 do in these assays?
LASV entry inh: 2.82µM*; AMA1 RON2 block: -25.9%; Marburg entry inh: inconclusive; Shiga inhibitor: 42.9; Cycloheximide cs: 29.6*

What do the screens show for `NC(=O)NC(Cc1ccccc1)C(=O)NNC(=O)COc1ccccc1Cl` (stereo not given)?
LASV entry inh: 16.7%[46.1 µM]; AMA1 RON2 block: 68.2%; Marburg entry inh: 12.6%[46.1 µM]

Results for O=[N+]([O-])c1cc(/C=N\Nc2nc(-c3ccccc3)cs2)ccc1O ?
LASV entry inh: -6.1%[46.1 µM]; AMA1 RON2 block: 14.8%; Marburg entry inh: 0.9%[46.1 µM]; Shiga inhibitor: 92.6; Cycloheximide cs: 22.6*

What do the screens show for `CC1(c2ccc([N+](=O)[O-])cc2)Nc2ccccc2S1` (stereo not given)?
LASV entry inh: -2.8%[46.1 µM]; AMA1 RON2 block: -28.3%; Marburg entry inh: 18.0%[46.1 µM]; Shiga inhibitor: 65.0*; Cycloheximide cs: 33.3*

Results for C/C(=N\NC(=O)c1cccc(Br)c1)c1cccnc1 ?
LASV entry inh: inconclusive; AMA1 RON2 block: 35.3%; Marburg entry inh: 27.1%[46.1 µM]; Shiga inhibitor: 50.6*; Cycloheximide cs: 23.5*

How did CCOc1ccc(OCC)c(NC(=O)CCC(=O)N2CCOc3ccccc32)c1 do in these assays?
LASV entry inh: 18.1%[46.1 µM]; Marburg entry inh: -2.1%[46.1 µM]

What do the screens show for `CNc1nc(NCc2ccccc2)c2ccccc2n1`?
LASV entry inh: inconclusive; AMA1 RON2 block: -0.1%; Marburg entry inh: 3.98µM*; Shiga inhibitor: -8.0; Cycloheximide cs: 1.7

How did CCN(CC)S(=O)(=O)c1ccc2c(c1)N(CC(=O)N1CCN(c3cccc(C)c3C)CC1)C(=O)CO2 do in these assays?
LASV entry inh: -7.1%[46.1 µM]

What do the screens show for `Cc1cc(=O)oc2c(N)c(O)ccc12`?
AMA1 RON2 block: 5.5%; Shiga inhibitor: 37.6*; Cycloheximide cs: 16.9

What do the screens show for `COc1cc(/C=N/NC(=O)c2cccnc2)ccc1OS(=O)(=O)c1cc(C)ccc1C`?
LASV entry inh: inconclusive; AMA1 RON2 block: 11.6%; Marburg entry inh: inconclusive; Shiga inhibitor: 5.7; Cycloheximide cs: 17.0*

Results for CC(=O)c1ccc(-n2c(CCC(=O)O)ccc2-c2cccs2)cc1 ?
LASV entry inh: 21.8%[46.1 µM]; AMA1 RON2 block: -6.5%; Marburg entry inh: 9.2%[46.1 µM]; Shiga inhibitor: 17.1; Cycloheximide cs: 17.5

Results for CCCS(=O)(=O)NC(=O)C1(C)CCCN(C(=O)c2ccccc2C(F)(F)F)C1 (stereo not given) ?
AMA1 RON2 block: -6.0%

How did CC(C)Sc1ccc(C(=O)Nc2ccc(F)cc2F)cn1 do in these assays?
LASV entry inh: 18.7%; AMA1 RON2 block: -1.6%; Marburg entry inh: inconclusive; Shiga inhibitor: 50.0*; Cycloheximide cs: 47.9*

Results for Cc1cc(=O)[nH]n(CCO)c1=O ?
LASV entry inh: 2.3%; AMA1 RON2 block: 0.6%; Marburg entry inh: -1.9%[46.1 µM]; Shiga inhibitor: 5.6; Cycloheximide cs: -0.3

What do the screens show for `Nc1ncc(-c2ccccc2)c(-c2ccc(O)cc2O)n1`?
LASV entry inh: 5.0%[46.1 µM]; AMA1 RON2 block: 6.4%; Marburg entry inh: inconclusive; Shiga inhibitor: -7.6; Cycloheximide cs: -4.8

What do the screens show for `O=C1c2ccccc2C(=O)N1CCc1csc(-c2ccc(F)cc2)n1`?
LASV entry inh: -9.8%; AMA1 RON2 block: 49.4%; Marburg entry inh: 6.8%; Shiga inhibitor: 10.1; Cycloheximide cs: 8.4

How did Cc1ccc2c(=O)cc(C(=O)Nc3ccc(S(=O)(=O)N4CCCCCC4)cc3)oc2c1 do in these assays?
LASV entry inh: 22.5%[46.1 µM]; Marburg entry inh: 1.3%[46.1 µM]

How did c1ccc(-c2cnnc(-c3ccccn3)n2)cc1 do in these assays?
AMA1 RON2 block: 10µM*

What do the screens show for `COc1ccccc1OCCC(=O)OCC(=O)NCc1ccc(F)cc1`?
AMA1 RON2 block: -5.0%

How did COc1ccc(Nc2c3c(nc4ccccc24)CCC3)c(OC)c1 do in these assays?
LASV entry inh: inconclusive; AMA1 RON2 block: -5.6%; Marburg entry inh: inconclusive; Shiga inhibitor: -5.8; Cycloheximide cs: -2.8

How did O=C(Nc1ccc(F)cc1)Nc1ccc(N2CCOCC2)c2nonc12 do in these assays?
LASV entry inh: -24.2%; AMA1 RON2 block: -2.4%; Marburg entry inh: inconclusive; Shiga inhibitor: 37.7; Cycloheximide cs: 17.8*

How did Cc1ccc(S(=O)(=O)Cn2nnnc2C(c2ccccc2)N2CCN(c3ccccc3)CC2)cc1 (stereo not given) do in these assays?
LASV entry inh: -19.9%; AMA1 RON2 block: -5.8%; Marburg entry inh: inconclusive; Shiga inhibitor: -2.7; Cycloheximide cs: -3.5

How did COc1ccc(C(C)=O)cc1CSc1nc(Nc2ccc(F)c(F)c2)c2ccccc2n1 do in these assays?
LASV entry inh: -27.1%[46.1 µM]

Results for Cn1cc(C(=O)NCCc2ccccc2)c(=O)c2cc(S(=O)(=O)N3CCCCCC3)ccc21 ?
LASV entry inh: 7.3%[46.1 µM]; Marburg entry inh: 8.4%[46.1 µM]

What do the screens show for `COc1ccc(CCn2cc3c(c2-c2ccccc2Br)c(=O)n(C)c(=O)n3C)cc1OC`?
LASV entry inh: 0.5%[46.1 µM]; Marburg entry inh: inconclusive

What do the screens show for `COc1cccc2c1OC1(CCN(C(C)C)CC1)N1N=C(c3cccnc3)CC21` (stereo not given)?
LASV entry inh: inconclusive; AMA1 RON2 block: 3.7%; Marburg entry inh: -4.5%[46.1 µM]; Shiga inhibitor: 90.3*; Cycloheximide cs: 53.0*

Results for COc1ccc(-c2nnc(-c3cccnc3)o2)cc1 ?
LASV entry inh: -19.1%; AMA1 RON2 block: 4.4%; Marburg entry inh: -2.7%; Shiga inhibitor: 61.5*; Cycloheximide cs: 27.7*

How did O=C(N/N=C(\c1ccccc1)c1cccnc1)c1cc(O)ccc1O do in these assays?
Shiga inhibitor: -11.8; Cycloheximide cs: -2.4

Results for CCOc1ccc(NC(=O)Cn2c(=O)n(-c3ccc(C)cc3)c(=O)c3cc(OC)c(OC)cc32)cc1 ?
LASV entry inh: 14.4%[46.1 µM]; Marburg entry inh: -1.8%[46.1 µM]

How did Cn1cccc1/C=C1\SC(=Nc2ccc(O)cc2)NC1=O do in these assays?
AMA1 RON2 block: -5.3%; Shiga inhibitor: 36.9*; Cycloheximide cs: 44.3*
